# Measured values published in PubChem BioAssay.
# Activity calls are given as the source filed them. Unless noted, no stated cut-off is given here; in the data, active means inhibition above about 80%; inactive means the rest.
# Assays:
# [1] = compounds altering circadian rhythm period length – cell-based, LOPAC library, luminescence reporter (AID 2774; call rule not given here;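 further: values are relative to mean of DMSO wells on each plate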); settings: circadian reporter cells, at 7 µM, actives lie on both sides
# [2] = growth inhibition, single agents and combos, LFS_MB_1R, cell-based, cisplatin or BGB combos, synergistic combos for chromothripsis tumors (AID 1671452); settings: LFS_MB_1R medulloblastoma cells, stronger effect = higher value;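 further: cells exposed for 96 hours before readout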
# [3] = growth inhibition, single agents and combos, CRL2098, cell-based, BGB or cisplatin IC20 combos, synergistic combos for chromothripsis tumors (AID 1671454); settings: CRL2098 osteosarcoma cells, drug combinations, stronger effect = higher value;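 further: cells exposed for 96 h before readout; 0% = vehicle DMSO and 100% = killing by high DMSO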
# [4] = growth inhibition, single agents and combos, HD-MB03, cell-based, BGB or cisplatin IC20 combos, synergistic combos for chromothripsis tumors (AID 1671455; in the data active means inhibition above about 83%;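 further: 0% = vehicle DMSO and 100% = high DMSO as cytotoxic control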); settings: HD-MB03 medulloblastoma cells, stronger effect = higher value
# [5] = growth inhibition, single agents and combos, UWB1.289, cell-based, BGB or cisplatin combos, synergistic combos for chromothripsis tumors (AID 1671456); settings: UWB1.289 ovarian carcinoma cells, stronger effect = higher value;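 further: cells exposed to compound for four days; 0% = vehicle DMSO and 100% = killing by high DMSO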
# [6] = growth inhibition, single agents and combos, LFS_MB_2R, cell-based, cisplatin combos, synergistic combos for chromothripsis tumors (AID 1671457); settings: LFS_MB_2R medulloblastoma cells, stronger effect = higher value;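 further: cells exposed to compound for four days before readout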
# [7] = growth inhibition, MDA-MB-436, cell-based, BGB or cisplatin combos, synergistic combos for chromothripsis tumors (AID 1671458; call rule not given here;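 further: cells exposed for 96 hours; 0% = vehicle DMSO and 100% = killing by high DMSO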); settings: MDA-MB-436 breast carcinoma growth inhibition, drug combinations, stronger effect = higher value
# [8] = UWB1.289_BRCA1 ovarian cancer growth, cell-based, BGB or cisplatin combinations (AID 1671459); settings: UWB1.289 BRCA1 ovarian carcinoma, drug combinations, stronger effect = higher value
# [9] = drug combination toxicity in non-malignant astrocytes – cell-based, BGB or cisplatin IC20 combos, cytotoxicity control for chromothriptic childhood tumor combination screen (AID 1671460); settings: Human astrocytes, viability inhibition, drug combinations, at 0.5 µM, stronger effect = higher value;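 further: cells exposed to compounds for 96 hours before viability readout; 0% = vehicle and 100% = killing control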
# [10] = BT084 cell growth, single and combined drugs, ICGC_MB145, cisplatin and BGB IC40 combos (AID 1671461); settings: BT084 medulloblastoma cells, drug combinations, stronger effect = higher value;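 further: cells exposed to drugs for 96 hours; 0% = vehicle DMSO and 100% = high DMSO full killing control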
# [11] = RCMB18 cell growth, single agent and combined, cisplatin and BGB IC40 combos (AID 1671462); settings: RCMB18 medulloblastoma cells, stronger effect = higher value;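 further: cells exposed to compound for four days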
# [12] = CRL1545 cell growth, single agent and combined, cisplatin and BGB IC20 combos (AID 1671464); settings: CRL1545 osteosarcoma cells, stronger effect = higher value;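 further: cells exposed to compound for 96 hours before readout; 0% = vehicle DMSO and 100% = high DMSO killing control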
# [13] = tested on: Hepatitis C virus NS3 helicase; test: blockers of NS3h binding to ssDNA – biochemical, fluorescence polarization, LOPAC1280 library, primary screen (AID 687035; in the data active means inhibition above about 37%); settings: Purified HCV NS3 helicase, Cy5-dT15 ssDNA binding fluorescence polarization; stronger effect = higher value; concentration not given here
# [14] = compounds altering Cy5-DNA-NS3h complex signal – biochemical, LOPAC1280, artefact control for HCV NS3 helicase inhibitor project (AID 687037; call rule not given here); settings: Cy5-DNA-NS3h complex fluorescence interference counterscreen
# [15] = measured here: combination with BGB IC40, at 0.05 µM
# [16] = measured here: combination with cisplatin, at 0.5 µM
# [17] = measured here: combination with cisplatin, at 5 µM
# [18] = measured here: combination with BGB at IC20, at 0.5 µM
# [19] = measured here: combination with cisplatin at IC20, at 0.5 µM
# [20] = measured here: combo with BGB at IC20, at 0.5 µM
# [21] = measured here: combo with cisplatin at IC20, at 0.5 µM
# [22] = measured here: inhibition with BGB combination, at 0.05 µM
# [23] = measured here: inhibition with cisplatin combination, at 0.05 µM
# [24] = measured here: BGB combination, at 0.5 µM
# [25] = measured here: BGB combination, at 5 µM
# [26] = measured here: cisplatin combination, at 0.5 µM
# [27] = measured here: cisplatin combination, at 5 µM
# [28] = BGB combination, concentration series, at 5 µM
# [29] = cisplatin combination, concentration series, at 5 µM
# [30] = measured here: combo with BGB IC20
# [31] = measured here: combo with cisplatin IC20
# [32] = cisplatin combination, at 0.5 µM
# [33] = measured here: BGB IC40 combination 0.05 uM, at 0.05 µM
# [34] = measured here: BGB IC40 combination, at 0.05 µM
# [35] = measured here: with BGB IC20 combination, at 0.5 µM
# [36] = measured here: with cisplatin IC20 combination, at 0.5 µM
compound,measurement,setting,value
Cc1c(CC(C)(C)C(=O)O)n(Cc2ccc(Cl)cc2)c2ccc(F)cc12,period change,[1],-0.04 h (inactive)
COc1[nH]c2ccc(F)cc2c1C(=O)OCC1CCN(CCNS(C)(=O)=O)CC1,period change,[1],-0.015 h (inactive)
O=C(OCCN1CCCCC1)c1c[nH]c2ccccc12,period change,[1],-0.005 h (inactive)
O=c1[nH]cnc2ccccc12,inhibition,[2]; at 0.5 µM,-18.8% (inactive)
same,inhibition,[2]; [15],-25.1%
same,inhibition,[2]; [16],-17.4%
same,inhibition,[2]; [17],-38.3%
same,inhibition,[3]; at 0.5 µM,-61.6% (inactive)
same,inhibition,[3]; [18],-35.5%
same,inhibition,[3]; [19],-103%
same,inhibition,[4]; at 0.5 µM,4.79% (inactive)
same,inhibition,[4]; [20],10.7%
same,inhibition,[4]; [21],11.6%
same,inhibition,[5]; at 0.5 µM,2.5% (inactive)
same,inhibition,[5]; [22],-5.21%
same,inhibition,[5]; [23],-17.2%
same,inhibition,[6]; at 0.5 µM,-8.8% (inactive)
same,inhibition,[6]; [16],-21.4%
same,inhibition,[6]; [17],-15.8%
same,inhibition,[7]; at 0.5 µM,-5.02% (inactive)
same,inhibition,[7]; [24],-15%
same,inhibition,[7]; [25],-20.2%
same,inhibition,[7]; [26],-1.15%
same,inhibition,[7]; [27],-18.2%
same,inhibition,[8]; [28],11.1%
same,inhibition,[8]; at 0.5 µM,0.09% (inactive)
same,inhibition,[8]; [29],-4.56%
same,inhibition,[9],12.5% (inactive)
same,inhibition,[9]; [30],-1.33%
same,inhibition,[9]; [31],21.8%
same,inhibition,[10]; at 0.5 µM,-14% (inactive)
same,inhibition,[10]; [32],-49.4%
same,inhibition,"[10]; cisplatin combination, at 5 µM",-11.8%
same,inhibition,[10]; [33],-51.7%
same,inhibition,"[10]; single agent, at 5 µM",12.2%
same,inhibition,[11]; at 0.5 µM,-16.1% (inactive)
same,inhibition,"[11]; cisplatin combo, at 5 µM",-26.7%
same,inhibition,[11]; [34],-1.26%
same,inhibition,[11]; [16],-25.5%
same,inhibition,"[11]; single agent, at 5 µM",-13.2%
same,inhibition,[12]; at 0.5 µM,0.67% (inactive)
same,inhibition,[12]; [35],-3.84%
same,inhibition,[12]; [36],1.34%
same,inhibition,"[12]; single agent, at 0.05 µM",-24.3%
same,inhibition,"[12]; single agent, at 5 µM",-5.49%
COC(=O)c1c(-c2cc(OC)c(OC)c(OC)c2)c2ccnc(OCc3ncccn3)c2c(=O)n1Cc1ccnc(C)c1,period change,[1],0.03 h (inactive)
C#CCN1C(C)=C(C(=O)OC)C(c2cccc([N+](=O)[O-])c2)C(C(=O)OCC)=C1C (centres undefined),period change,[1],-0.025 h (inactive)
same,inhibition,[13],1% (inactive)
same,fluorescence ratio (interference),[14],0.9 (inactive)
N#C/C(=C\c1ccc(O)c(O)c1)C(=O)Nc1ccccc1,period change,[1],0.11 h (inactive)
same,inhibition,[13],-2% (inactive)
same,fluorescence ratio (interference),[14],0.9 (inactive)
COc1ccc2[nH]c(I)c(CCNC(C)=O)c2c1,period change,[1],-0.075 h (inactive)
Cc1nc2sccn2c(=O)c1CCN1CCC(=C(c2ccccc2)c2ccc(F)cc2)CC1,period change,[1],-0.05 h (inactive)
same,inhibition,[13],-1% (inactive)
same,fluorescence ratio (interference),[14],1 (inactive)
COc1cc2c(cc1C(F)(F)F)N(C(=O)Nc1cc(F)cc(-c3cccnc3)c1)CC2,period change,[1],0.195 h (inactive)
COc1cc(C=O)c([N+](=O)[O-])cc1OC,inhibition,[2]; at 0.5 µM,-20.1% (inactive)
same,inhibition,[2]; [15],-4.39%
same,inhibition,[2]; [16],-40%
same,inhibition,[2]; [17],-37.8%
same,inhibition,[3]; at 0.5 µM,-33.8% (inactive)
same,inhibition,[3]; [18],-36.3%
same,inhibition,[3]; [19],-11%
same,inhibition,[4]; at 0.5 µM,-11.8% (inactive)
same,inhibition,[4]; [20],-17.8%
same,inhibition,[4]; [21],-8.28%
same,inhibition,[5]; at 0.5 µM,-8.53% (inactive)
same,inhibition,[5]; [22],3.53%
same,inhibition,[5]; [23],-7.7%
same,inhibition,[6]; at 0.5 µM,-7.6% (inactive)
same,inhibition,[6]; [16],-4.15%
same,inhibition,[6]; [17],0.394%
same,inhibition,[7]; at 0.5 µM,-6.2% (inactive)
same,inhibition,[7]; [24],-13%
same,inhibition,[7]; [25],-6.36%
same,inhibition,[7]; [26],1.75%
same,inhibition,[7]; [27],6.49%
same,inhibition,[8]; [28],0.582%
same,inhibition,[8]; at 0.5 µM,-4.66% (inactive)
same,inhibition,[8]; [29],-5.09%
same,inhibition,[9],-7.65% (inactive)
same,inhibition,[9]; [30],-3.78%
same,inhibition,[9]; [31],-9.79%
same,inhibition,[10]; at 0.5 µM,1.74% (inactive)
same,inhibition,[10]; [32],3.64%
same,inhibition,"[10]; cisplatin combination, at 5 µM",-6.4%
same,inhibition,[10]; [33],80.8%
same,inhibition,"[10]; single agent, at 5 µM",1.94%
same,inhibition,[11]; at 0.5 µM,-0.87% (inactive)
same,inhibition,"[11]; cisplatin combo, at 5 µM",-1.64%
same,inhibition,[11]; [34],1.84%
same,inhibition,[11]; [16],9.53%
same,inhibition,"[11]; single agent, at 5 µM",-21.6%
same,inhibition,[12]; at 0.5 µM,-4.03% (inactive)
same,inhibition,[12]; [35],-16.1%
same,inhibition,[12]; [36],2%
same,inhibition,"[12]; single agent, at 0.05 µM",-14.2%
same,inhibition,"[12]; single agent, at 5 µM",-34.2%
